CCT chaperon mod: modulators of cytosolic chaperonin (CCT/TRiC) activity; purified chaperonin ATPase assay, HTRF ADP detection, 30 min; activity change, % (no concentration beside the values), hits read low; 0.3% of 360,000 active; AID 651819; in the data active means activity change below about -30%
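ATPase activity: ADP formed was measured by HTRF Transcreener (665/615 nm ratio) after 30 min at 37 deg C with 10 uM ATP. Compounds screened at one 76 uM concentration against 40 or 20 nM TRiC in Tris pH 7.4/KCl/MgCl2/DTT buffer.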
PINK1 modulator: modulators of PINK1 expression | AID 624263 | PINK1 immunofluorescence, high-content cytometry, 24 h | 0.2% of 410,000 active | Potency, µM (series often up to 76.6 µM), hits mostly activators; active means well fitted activation curve with a large enough effect; inconclusive means small, poorly fitted or top-dose-only effect; cell line not stated here; further: nearly all actives have a fitted effect of over 65% in size
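PINK1 protein, normally rapidly degraded, was detected by immunofluorescence after 24 hour compound treatment of a stable cell line. Titration data (5 concentrations) came from laser-scanning cytometry, with CCCP-treated wells as controls.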
ASM inhibitor: inhibitors of human secretory acid sphingomyelinase; placental ASM, HMU-PC fluorogenic substrate, 60 min; Potency, µM (titrated, usually from 57.5 µM), actives largely listed as inhibitors; 0.006% of 340,000 active
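Steps: dispense placental human ASM, pin compound, wait 10 min at room temperature, add HMU-PC0 substrate at 9 uM final, incubate 60 min at 37 °C, add stop solution raising pH to 10, read fluorescence.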
Mm-Cpn inhibitor: blocks the Methanococcus maripaludis chaperonin Mm-Cpn | purified Mm-Cpn ATPase, ADP Transcreener TR-FRET | 0.031% of 330,000 active | Potency, µM (highest dose often 76.9 µM), usual class: inhibitors; further: nearly all actives have a fitted effect of over 80% in size
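25 nM Mm-CPN + cpd, 10 min 37°C; + 10 uM ATP, 30 min 37°C; buffer 30 mM Tris pH 7.4, 100 mM KCl, 5 mM MgCl2, 1 mM DTT; Transcreener ADP HTRF detection 30 min RT.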
ALOX12 inh: blocks human arachidonate 12S-lipoxygenase; AID 1671190; purified 12hLO, xylenol orange hydroperoxide absorbance; Potency, µM (doses to about 108 µM), hits mostly inhibitors; P18054; 1.1% of 580,000 active
Target sequence (P18054 whole entry, looked up): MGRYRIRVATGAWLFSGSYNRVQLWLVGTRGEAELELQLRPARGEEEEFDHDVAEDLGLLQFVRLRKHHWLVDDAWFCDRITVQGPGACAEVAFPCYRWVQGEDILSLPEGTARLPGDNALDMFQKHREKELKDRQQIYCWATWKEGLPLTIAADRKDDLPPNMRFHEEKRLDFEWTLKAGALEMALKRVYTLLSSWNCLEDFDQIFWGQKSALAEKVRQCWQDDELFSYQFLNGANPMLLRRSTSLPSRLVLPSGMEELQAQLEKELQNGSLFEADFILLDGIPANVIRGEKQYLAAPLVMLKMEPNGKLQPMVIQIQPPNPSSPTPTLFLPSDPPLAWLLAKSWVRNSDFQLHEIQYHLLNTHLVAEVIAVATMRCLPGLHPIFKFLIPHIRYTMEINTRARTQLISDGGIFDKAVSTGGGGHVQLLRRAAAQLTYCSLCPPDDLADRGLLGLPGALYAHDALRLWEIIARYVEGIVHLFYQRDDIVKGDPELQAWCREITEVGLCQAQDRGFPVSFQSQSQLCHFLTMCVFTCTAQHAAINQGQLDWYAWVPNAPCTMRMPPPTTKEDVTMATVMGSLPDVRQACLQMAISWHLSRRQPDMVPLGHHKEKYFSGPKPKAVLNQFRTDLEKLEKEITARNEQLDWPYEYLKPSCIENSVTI
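Purified human 12hLO at 150 nM in 25 mM Hepes, 0.01% Triton X-100, pH 7.0, preincubated 15 min at room temperature with compound. Reaction started with 40 uM arachidonic acid, 30 min at room temperature. Hydroperoxide measured by Fe-xylenol orange, 573/405 nm absorbance ratio.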
p53 reactivation: mutant p53 re-activation in reporter cells | H1299 p53-A138V BP100-luciferase reporter, luminescence, 24 h | Potency, µM (top dose mostly 92.2 µM), usual class: activators | 0.063% of 320,000 active | AID 504706; further: nearly all actives have a fitted effect of over 45% in size
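H1299 (p53-null), stable ts p53-A138V + BP100-Luc; 1000 cells/well, Opti-MEM/10% FBS; cpd 4 pt, 1:5; 24 h, 37 deg C, 5% CO2; detection reagent 10 min RT; luminescence.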
Each line names hits and unclear results; the compound was inactive in the other large screens. In the library only some 1.4% were active in any assay of this set; here they are far more common. Unless noted, the call rests on the fitted dose curve; in most records, active means well fitted curve in the direction sought with a large enough effect; inconclusive means small, poorly fitted or top-dose-only effect, or another doubt; inactive means no such curve, though single readings can be large; an effect the other way counts as inactive or inconclusive.

Cc1ccc(C(=O)c2ccc(-c3ccccc3)cc2)cc1	none (no result: CCT chaperon mod, PINK1 modulator, ASM inhibitor, Mm-Cpn inhibitor, p53 reactivation)
CC1=C(C)CS(=O)N(S(=O)(=O)c2ccc(Cl)cc2)C1 (configuration not stated)	ALOX12 inh 39.8µM
C(=N\Nc1nc2ccccc2[nH]1)/c1cccc2nccnc12	none
COc1nc2cc(C)c(C)cc2nc1C(=O)Nc1ccc(C)cc1	none (no result: CCT chaperon mod, PINK1 modulator, ASM inhibitor, Mm-Cpn inhibitor, p53 reactivation)
COc1ccc(C)cc1-c1csc(NC(=O)c2ccccc2OCc2noc(C)n2)n1	none (no result: CCT chaperon mod, PINK1 modulator, ASM inhibitor, Mm-Cpn inhibitor, p53 reactivation)
C[n+]1ccc(/C=C/c2ccc(C=S)cc2)c2ccccc21	PINK1 modulator 44.7µM (no result: CCT chaperon mod, ASM inhibitor, Mm-Cpn inhibitor, ALOX12 inh, p53 reactivation)
CC1=C([N+](=O)[O-])C(c2ccc(O)c(O)c2)NC(=O)N1 (configuration not stated)	ALOX12 inh 28µM
O=[N+]([O-])c1ccc(N2N=C(c3ccccc3)CC2c2ccccc2O)cc1 (configuration not stated)	ALOX12 inh 25µM (no result: CCT chaperon mod, PINK1 modulator, ASM inhibitor)
COc1ccc(-c2c(-c3ccc(O)cc3O)n[nH]c2C(F)(F)F)cc1	Mm-Cpn inhibitor 40µM, ALOX12 inh inconclusive
COc1cc(NC(=S)NC(=O)c2cccs2)ccc1NC(=O)C(C)C	ALOX12 inh 7.1µM
CCN(C(=O)COC(=O)c1cc(=O)[nH]c2ccccc12)c1c(N)n(Cc2ccccc2)c(=O)[nH]c1=O	none (no result: Mm-Cpn inhibitor, p53 reactivation)
CCOC(=O)CSc1nc2c(c(=O)[nH]c(=O)n2C)n1Cc1ccccc1Cl	none (no result: CCT chaperon mod, PINK1 modulator, ASM inhibitor, Mm-Cpn inhibitor, p53 reactivation)
Cc1cc(C)c2c(=O)cc(C(=O)Nc3c(C)cccc3C)oc2c1	none (no result: CCT chaperon mod, PINK1 modulator, ASM inhibitor, Mm-Cpn inhibitor, p53 reactivation)
COc1ccc(-n2c(C)cc(/C=C3\C(=O)NN(c4ccccc4)C3=O)c2C)cc1	p53 reactivation inconclusive
COc1ccccc1-n1cnnc1SCC(=O)NC(C)c1ccc(-c2ccccc2)cc1 (configuration not stated)	ALOX12 inh 1.58µM (no result: CCT chaperon mod, PINK1 modulator, ASM inhibitor, Mm-Cpn inhibitor, p53 reactivation)
O=C1CC(/C=C/c2ccccc2)Cc2nc(N3CCCC3)ncc21 (configuration not stated)	none (no result: CCT chaperon mod, PINK1 modulator, ASM inhibitor, Mm-Cpn inhibitor, p53 reactivation)
CO/N=C\CC(=O)Nc1ccc(Cl)c(Cl)c1	ALOX12 inh 40µM
COc1ccc(C(CC(=O)N2CCCCC2)c2c(OC)cc(OC)c3c(-c4ccccc4)cc(=O)oc23)cc1 (configuration not stated)	ALOX12 inh 40µM
O=C(Cn1ncc2ccccc2c1=O)NCCc1ccccc1	none (no result: CCT chaperon mod, PINK1 modulator, ASM inhibitor, Mm-Cpn inhibitor, p53 reactivation)
CCCn1nc(C)cc1CN(C)c1ccc(NC(=O)c2ccccc2C)cc1C(=O)O	ALOX12 inh 10µM (no result: CCT chaperon mod, PINK1 modulator, ASM inhibitor, Mm-Cpn inhibitor, p53 reactivation)
CCC(=O)OC1(C)C(=O)C=C2C=C(CCCC(=O)OC)OC=C2C1=O (configuration not stated)	ALOX12 inh inconclusive (no result: Mm-Cpn inhibitor, p53 reactivation)
COc1ccc(-n2c3c(cc(C#N)c2=O)C(=O)CCC3)cc1	CCT chaperon mod -34
c1ccc(-c2ncnc3nc4n(c23)CCC4)cc1	PINK1 modulator 7.9µM (no result: Mm-Cpn inhibitor, p53 reactivation)
Cc1nc(CCNC(=O)CC(C)C)no1	none (no result: CCT chaperon mod, PINK1 modulator, ASM inhibitor, Mm-Cpn inhibitor, p53 reactivation)
Cc1cccc(-n2[nH]c(C)c(C=Nc3ccc4[nH]c(=O)[nH]c4c3)c2=O)c1	PINK1 modulator 32µM
Cc1cc(C)c2c(CC(=O)NCc3ccccc3)coc2c1	none (no result: CCT chaperon mod, PINK1 modulator, ASM inhibitor, Mm-Cpn inhibitor, p53 reactivation)
COC(=O)c1ccc(C(=O)N(C)Cc2cccnc2)s1	none (no result: CCT chaperon mod, PINK1 modulator, ASM inhibitor, Mm-Cpn inhibitor, p53 reactivation)
Cc1ccc(NC(=O)c2sc3ncnc(N4CCN(c5ccccn5)CC4)c3c2C)c(C)c1	Mm-Cpn inhibitor inconclusive
Cc1ccc(C2CC2C(=O)NNC(=S)Nc2ccc(Cl)cc2)cc1 (configuration not stated)	ALOX12 inh 45µM (no result: PINK1 modulator)
N#Cc1ccc(CSc2ccccc2C(=O)Nc2ccc3c(c2)OCO3)cc1	ALOX12 inh 28µM (no result: CCT chaperon mod, PINK1 modulator, ASM inhibitor, Mm-Cpn inhibitor, p53 reactivation)
CC(NC(=O)CSC1=NCCS1)C1CC2CCC1C2 (configuration not stated)	none (no result: CCT chaperon mod, PINK1 modulator, ASM inhibitor, Mm-Cpn inhibitor, p53 reactivation)
CCCn1c2ccccc2c2nnc(SCc3ccc(F)cc3)nc21	none (no result: CCT chaperon mod, PINK1 modulator, ASM inhibitor, Mm-Cpn inhibitor, p53 reactivation)
COc1cc(C=O)ccc1OS(=O)(=O)c1ccccc1[N+](=O)[O-]	CCT chaperon mod -42
COc1ccc(-c2nnc3ccc(SCC(=O)N4CCOCC4)nn23)cc1	none
CCC1=C(C(=O)OC)C(c2cccc(F)c2)N2C(CC(=O)NCc3ccco3)=CSC2=N1 (configuration not stated)	none (no result: CCT chaperon mod, PINK1 modulator, ASM inhibitor, Mm-Cpn inhibitor, p53 reactivation)

Compound activity deposited in PubChem by National Center for Advancing Translational Sciences (NCATS).
